Assay results taken from PubChem BioAssay AID1159580 (chemical genetic matrix, 2015).
“And” between values parts separate entries of the source, which are not always exact repeats. Identical values can stand only once. The campaign covered roughly 5,500 compounds. About 2,000 (36%) were called active. Inconclusive results (about 18%) are left out. No stated cut-off is given here; in the data, active means normalized growth mostly below about 0.91 (no sharp cut-off); inconclusive means no clear call, values can overlap the other calls; inactive means mostly above about 0.92. The list shows a part of the results.

Assay: chemical genetic growth profiling, strain panel (AID 1159580);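 further: tested at 20 µM; growth read once vehicle control cultures reached saturation at 30 °C; 1 = growth at the plate median or of vehicle wells; lower values mean less growth of the strain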
Settings: S. cerevisiae deletion strains, growth OD

Measured: normalized growth

O=C(O)CCCCCCCC(=O)O
inactive: locus YAL013W, strain DEP1, active compounds read low 0.991 | locus YAL021C, strain ccr4, active compounds read low 1.02 | locus YAL026C, strain drs2, active compounds read low 1.04 | locus YAL030W, strain snc1, active compounds read low 1.02 | locus YAL040C, strain CLN3, active compounds read low 1.01 | locus YBL061C, strain skt5, active compounds read low 1.01 | locus YBR009C, strain hhf1, active compounds read low 1.01 | locus YBR021W, strain FUR4, active compounds read low 0.999 | locus YBR023C, strain chs3, active compounds read low 1.01 | locus YBR171W, strain sec66, active compounds read low 1.03 | locus YBR229C, strain ROT2, active compounds read low 0.956 | locus YBR231C, strain swc5, active compounds read low 1.01 | locus YBR279W, strain paf1, active compounds read low 0.991 | locus YCL011C, strain gbp2, active compounds read low 1.02 | locus YCL016C, strain dcc1, active compounds read low 1.03 | locus YCL029C, strain bik1, active compounds read low 0.969 | locus YCL069W, strain vba3, active compounds read low 1.02 | locus YCR088W, strain abp1, active compounds read low 1.02 | locus YDL005C, strain med2, active compounds read low 0.986 | locus YDL035C, strain GPR1, active compounds read low 0.994 | locus YDL040C, strain nat1, active compounds read low 0.999 | locus YDL074C, strain BRE1, active compounds read low 0.982 | locus YDL101C, strain DUN1, active compounds read low 0.981 | locus YDL134C, strain PPH21, active compounds read low 0.96 | locus YDL185W, strain tfp1, active compounds read low 0.982 | locus YDL192W, strain arf1, active compounds read low 0.984 | locus YDR001C, strain nth1, active compounds read low 1.03 | locus YDR069C, strain doa4, active compounds read low 1 | locus YDR101C, strain arx1, active compounds read low 0.991 | locus YDR137W, strain rgp1, active compounds read low 0.99 | locus YDR150W, strain NUM1, active compounds read low 0.974 | locus YDR159W, strain sac3, active compounds read low 0.997 | locus YDR162C, strain NBP2, active compounds read low 0.994 | locus YDR195W, strain ref2 0.997 | locus YDR297W, strain sur2, active compounds read low 0.996 | locus YDR318W, strain mcm21, active compounds read low 0.981 | locus YDR334W, strain swr1, active compounds read low 1 | locus YDR335W, strain msn5, active compounds read low 1 | locus YDR363W, strain ESC2, active compounds read low 0.994 | locus YDR388W, active compounds read low 0.98 | locus YDR392W, strain spt3, active compounds read low 1.04 | locus YDR502C, strain sam2, active compounds read low 0.986 | locus YEL003W, strain gim4, active compounds read low 1.02 | locus YEL037C, strain rad23, active compounds read low 1 | locus YEL061C, strain CIN8 (second series), active compounds read low 1.03 | locus YEL061C, strain CIN8, active compounds read low 0.989 | locus YER002W, strain NOP16, active compounds read low 1.01 | locus YER015W, strain faa2, active compounds read low 1 | locus YER016W, strain bim1, active compounds read low 1.02 | locus YER110C, active compounds read low 0.971 | locus YER111C, strain swi4, active compounds read low 1.01 | locus YER155C, strain BEM2 (second series), active compounds read low 1.07 | locus YER155C, strain BEM2, active compounds read low 1 | locus YER167W, strain BCK2, active compounds read low 1.02 | locus YFR010W, strain ubp6, active compounds read low 1.01 | locus YGL078C, strain dbp3, active compounds read low 0.983 | locus YGL086W, strain mad1, active compounds read low 1 | locus YGL167C, strain pmr1, active compounds read low 1.02 | locus YGL173C, strain kem1, active compounds read low 1.02 | locus YGL227W, strain vid30, active compounds read low 1.02 | locus YGL240W, strain doc1, active compounds read low 1.01 | locus YGL248W, strain PDE1, active compounds read low 0.992 | locus YGL253W, strain hxk2, active compounds read low 1.02 | locus YGR078C, strain PAC10, active compounds read low 0.99 and 1.01 | locus YGR135W, strain pre9, active compounds read low 0.988 | locus YGR229C, strain SMI1, active compounds read low 1 and 0.991 | locus YGR252W, strain gcn5, active compounds read low 0.961 | locus YHR013C, strain ard1, active compounds read low 1.04 | locus YHR027C, strain rpn1, active compounds read low 1 | locus YHR030C, strain SLT2, active compounds read low 0.993 and 0.979 | locus YHR079C, strain IRE1 (second series), active compounds read low 0.988 | locus YHR079C, strain IRE1, active compounds read low 0.982 | locus YHR094C, strain hxt1, active compounds read low 0.995 | locus YHR129C, strain ARP1, active compounds read low 0.96 | locus YHR142W, strain chs7, active compounds read low 1.05 | locus YHR200W, strain rpn10, active compounds read low 0.991 | locus YIL066C, strain RNR3, active compounds read low 0.976 | locus YIL073C, strain SPO22, active compounds read low 0.952 | locus YIL125W, strain kgd1, active compounds read low 0.999 | locus YIR030C, strain dcg1, active compounds read low 0.986 | locus YJL092W, strain hpr5, active compounds read low 1.03 | locus YJL095W, strain BCK1 (second series), active compounds read low 1.01 | locus YJL095W, strain BCK1, active compounds read low 1.03 and 0.992 | locus YJL115W, strain asf1, active compounds read low 1.01 | locus YJL129C, strain trk1, active compounds read low 1.01 | locus YJL134W, strain LCB3, active compounds read low 0.991 | locus YJL154C, strain vps35, active compounds read low 1.03 | locus YJL164C, strain tpk1, active compounds read low 1.03 | locus YJL166W, strain qcr8, active compounds read low 1.02 | locus YJL168C, strain set2, active compounds read low 0.99 | locus YJL187C, strain SWE1 (second series), active compounds read low 0.976 | locus YJR043C, strain POL32, active compounds read low 0.994 | locus YJR066W, strain TOR1, active compounds read low 0.965 | locus YJR075W, strain HOC1, active compounds read low 0.985 and 0.983
